In the library only some 2.4% were active in any assay of this set; here they are far more common.
L3MBTL1 inh – blocks human L3MBTL1 | Potency, µM (top dose mostly 57.1 µM), usual class: inhibitors | 230,000 tested, 0.66% active | AID 485360 | AlphaScreen L3MBTL1–H3K9me1 peptide binding | Q9Y468; further: nearly all actives have a fitted effect of over 60% in size
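AlphaScreen proximity signal between nickel-chelate acceptor and streptavidin donor beads (final 10 ug/mL) reports binding of 50 nM L3MBTL1 to 75 nM biotin-H3 K9me1 peptide; complex incubated with compounds 30 min at room temperature; cefsulodin titration as control.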
POLI inh – blocks human DNA polymerase iota activity | AID 588590 | Pol iota fluorescent replication assay, 10 min | Q9UNA4 | Potency, µM (highest dose often 115 µM), actives largely listed as inhibitors | 390,000 tested, 1% active
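Pol iota at 10 nM preincubated 15 min with compounds at room temperature; reaction started with fluorescent substrate, 50 nM final. Fluorescence read kinetically at 0 and 10 min; buffer-only wells as negative control.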
Pol beta inh – DNA polymerase beta (human) inhibition; 340,000 tested, 1.3% active; P06746; Potency, µM (top dose mostly 114 µM), usual class: inhibitors; Pol beta primer extension/strand displacement, fluorescence kinetic
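Kinetic readout of DNA synthesis with strand displacement by Pol beta. Compound and 10 nM enzyme sit 15 min at room temperature; 50 nM substrate starts the reaction, read immediately and at 10 min.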
Pol eta inh – DNA polymerase eta (human) inhibition | recombinant Pol eta, fluorescent DNA replication assay | 390,000 tested, 1.2% active | Q9Y253 | Potency, µM (titrated, usually from 114 µM), most hits filed as inhibitors
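Pol eta at 10 nM preincubated with compounds 15 min at room temperature; reaction started with fluorescent substrate (50 nM final) and read kinetically at 0 and 10 min.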
Pol kappa inh – blocks human DNA polymerase kappa activity | Potency, µM (series often up to 107 µM), most hits filed as inhibitors | 400,000 tested, 0.53% active | purified Pol kappa, fluorescent DNA synthesis assay, 10 min
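Activity was followed as the change in fluorescence between reads at 0 and 10 min after starting the reaction with 50 nM substrate. Beforehand, 10 nM polymerase had been preincubated with compound for 15 min at room temperature.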
Numbers stand for hits; [ ] = another dose, or the depositor's remark. The call rests on the fitted dose curve; in most records, active means well fitted curve in the direction sought with a large enough effect; inconclusive means small, poorly fitted or top-dose-only effect, or another doubt; inactive means no such curve, though single readings can be large; an effect the other way counts as inactive or inconclusive.

CCc1cc2c(-c3ccccc3)cc(=O)oc2cc1OCC(C)=O was read as L3MBTL1 inh inactive[2.29 µM], POLI inh inactive, Pol beta inh inactive, Pol eta inh inactive and Pol kappa inh inactive.
Cc1ccnc(NC(=O)C2CC(=O)N(Cc3ccccc3)C2)c1 (configuration not stated) was read as L3MBTL1 inh inactive, POLI inh inactive, Pol eta inh inactive and Pol kappa inh inactive.
For CC(=O)Oc1cc(C)c(OC(C)=O)c2ccccc12 the results were Pol kappa inh inactive.
`COc1ccc(CNC(=O)Cc2ccc(NC(=O)N3CCCCc4ccccc43)cc2)cc1` gave POLI inh inactive, Pol beta inh inactive, Pol eta inh inactive and Pol kappa inh inactive.
Screening CCOc1ccc(NC(=O)CN(C)C(=O)c2ccc3c(c2)S(=O)(=O)N=C2CCCCCN23)cc1OCC returned POLI inh inactive, Pol eta inh inactive and Pol kappa inh inactive.
Screening CCC1(C)NC(=O)N(CC(=O)Nc2sc3c(c2C(N)=O)CCC3)C1=O (configuration not stated) returned L3MBTL1 inh inconclusive, POLI inh inconclusive, Pol beta inh 20µM, Pol eta inh 79.4µM and Pol kappa inh inconclusive.
Screening O=c1[nH]c(=S)[nH]c2n[nH]nc12 returned POLI inh inactive and Pol kappa inh inactive.
Screening Cc1cc(SCC(=O)Nc2ccc(Cl)cc2)nc2ccccc12 returned POLI inh inactive, Pol beta inh inconclusive and Pol kappa inh inactive.
Screening CCc1ccc(S(=O)(=O)/N=C2\C=C(Nc3ccc(O)cc3)C(=O)c3ccccc32)cc1 returned POLI inh 12.6µM, Pol beta inh inconclusive, Pol eta inh inconclusive and Pol kappa inh inactive.
CCNc1nc(NCC)n2c(SCC(=O)Nc3ccc(C)c(C)c3)nnc2n1 was read as L3MBTL1 inh 28.2µM, POLI inh inconclusive, Pol eta inh inactive and Pol kappa inh inactive.
Screening CC(=O)OCC1=C(C(=O)O)N2C(=O)C(NC(=O)Cc3ccccc3)C2SC1 (configuration not stated) returned POLI inh 50.1µM and Pol kappa inh 44.7µM.
Screening CCC[C@H](NC(C)=O)C(=O)N[C@H]1CC(=O)ONCCCC[C@@H](C(N)=O)NC(=O)[C@H](Cc2c[nH]c3ccccc23)NC(=O)[C@H](CCCN=C(N)N)NC(=O)[C@@H](Cc2ccc3ccccc3c2)NC(=O)[C@H](Cc2cnc[nH]2)NC1=O returned Pol kappa inh inactive.
For CCN(CCCCO)c1nc(C)nc2c1c(C)c(C)n2-c1c(C)cc(C)cc1C the results were Pol kappa inh inactive.
`Cc1ccc(S(=O)(=O)Nc2nc3n(n2)C(c2ccc(Cl)cc2)C=C(c2ccccc2)N3)cc1` (configuration not stated) gave POLI inh inactive, Pol beta inh inactive, Pol eta inh 89µM and Pol kappa inh inactive.
`O=C(CSc1ccsc1[N+](=O)[O-])N1CCN(c2ccccn2)CC1` gave L3MBTL1 inh inactive, POLI inh 44.7µM, Pol beta inh inconclusive, Pol eta inh 50.1µM and Pol kappa inh inconclusive.
For S=c1[nH]nc(-c2cccnc2)n1/N=C/C=C/c1ccco1 the results were L3MBTL1 inh 22µM, POLI inh inconclusive, Pol beta inh 13µM, Pol eta inh inconclusive and Pol kappa inh inactive.
`COc1ccc(C2C=C(c3ccccc3)Nc3nc(NS(=O)(=O)c4ccc(Cl)cc4)nn32)cc1` (configuration not stated) gave POLI inh inactive, Pol beta inh inactive, Pol eta inh 89µM and Pol kappa inh inactive.
Screening CC1=C(C#N)C(=O)N(C2CCS(=O)(=O)C2)C(=O)/C1=C\c1ccc(C)o1 (configuration not stated) returned L3MBTL1 inh 14µM and Pol beta inh 13µM.
`Cc1cccc(NCc2nnc3n2CCCCC3)c1C` gave POLI inh inactive, Pol beta inh inactive, Pol eta inh inactive and Pol kappa inh inactive.
Screening O=C(COC(=O)c1cn(-c2ccccc2)nc1-c1ccccc1)Nc1ncc(Cl)cc1Cl returned POLI inh inconclusive, Pol beta inh inconclusive, Pol eta inh 35µM and Pol kappa inh inconclusive.

Assay outcomes from PubChem BioAssay.
